Measured values published in PubChem BioAssay (NCATS).
Records with an inconclusive call do not appear. A call without a number means that no potency is given here. Calls of active or inactive are those of the source. Calls come from the whole dose curve; as a rule, active = well fitted curve in the direction sought with a large enough effect; inconclusive = small, poorly fitted or top-dose-only effect, or another doubt; inactive = no such curve, though single readings can be large; an effect the other way counts as inactive or inconclusive.

Legend:
[1] = Cell Viability - LYMP2-005 (AID 967); note: series mostly up to about 92 µM
Method in brief: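 qHTS viability screen in LYMP2-005 cells: 24 h at 37 C with compound, ATP luminescence via CellTiter-Glo, AC50 from Hill curves.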

[2] = Cell Viability - LYMP2-009 (AID 968); note: series mostly up to about 92 µM; nearly all actives have a fitted effect of over 55% in size
[3] = Cell Viability - LYMP2-011 (AID 969); note: nearly all actives have a fitted effect of over 60% in size
Method in brief: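 2500 cells/well in complete medium, compound-treated 24 h at 37 C. Viability read as intracellular ATP by CellTiter-Glo luminescence after 30 min at room temperature. AC50 from Hill fits of qHTS concentration-response data.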

[4] = Cell Viability - LYMP2-013 (AID 970); note: series mostly up to about 92 µM; nearly all actives have a fitted effect of over 55% in size
Method in brief: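 Human lymphoblastoid LYMP2-013 cells, 2500/well, treated 24 h at 37 C in complete medium; viability as intracellular ATP by CellTiter-Glo luminescence after 30 min. AC50 from Hill fits of qHTS concentration-response.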

[5] = Cell Viability - LYMP2-015 (AID 971); note: nearly all actives have a fitted effect of over 55% in size
Method in brief: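 LYMP2-015 human lymphoblastoid cells (2500/well) in complete medium, compound-treated 24 h at 37 C; viability read as cellular ATP by CellTiter-Glo luminescence after 30 min at room temperature. AC50 from Hill-equation fits of qHTS concentration-response data.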

[6] = Cell Viability - LYMP2-017 (AID 972); note: series mostly up to about 92 µM; nearly all actives have a fitted effect of over 55% in size
Method in brief: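 LYMP2-017 human lymphoblastoid cells (2500/well) settled 5 hr at 37 C, then exposed to compound 24 hr at 37 C in complete medium. Viability taken as intracellular ATP by CellTiter-Glo luminescence after 30 min at RT; AC50 from Hill fits.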

[7] = Cell Viability - LYMP2-021 (AID 974)
Method in brief: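 Human lymphoblastoid LYMP2-021 cells, 2500/well in complete medium, treated 24 hours at 37 C. Intracellular ATP by CellTiter-Glo luminescence (30 min, RT); AC50 from Hill fits of concentration-response.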

[8] = Cell Viability - LYMP2-023 (AID 975)
Method in brief: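 LYMP2-023 human lymphoblastoid cells, 2500/well, preincubated 5 hr at 37 C, then compound-treated 24 hr at 37 C in complete medium. CellTiter-Glo luminescence (ATP) after 30 min at room temperature; AC50 from Hill-equation fits; tetraoctylammonium bromide positive control.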

[9] = Cell Viability - LYMP2-025 (AID 976); note: potency is the fitted concentration of half-maximal effect
Method in brief: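 Human lymphoblastoid LYMP2-025 cells, 2500/well, exposed 24 h at 37 C in complete medium in 1536-well qHTS. Viability as cellular ATP by CellTiter-Glo luminescence; AC50 from Hill fits of concentration-response data.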

[10] = Cell Viability - LYMP2-019 (AID 973); note: nearly all actives have a fitted effect of over 55% in size
Method in brief: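 Human lymphoblastoid LYMP2-019 cells (2500/well) preincubated 5 h at 37 C, then treated 24 h at 37 C in complete medium. Viability by CellTiter-Glo ATP luminescence after 30 min at room temperature; AC50 from Hill fits.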

SMILES | outcome [1] | Potency [2] | Potency [3] | Potency [4] | Potency [5] | Potency [6] | Potency [7] | Potency [8] | Potency [9] | Potency [10]
CCC(=O)/C=C/C1C(C)=CCCC1(C)C (configuration not stated) | inactive | inactive | inactive | inactive | inactive | inactive | inactive | inactive | inactive | 
Cc1cc(C)cc([N+](=O)[O-])c1 | inactive | inactive | inactive | inactive | inactive | inactive | inactive |  | inactive | 
BrC/C=C/CBr | inactive | inactive | inactive | inactive | inactive | inactive | inactive | inactive | inactive | 
Nc1cccc(N)c1 | inactive | inactive | inactive | inactive |  | inactive | inactive | inactive |  | inactive
CC=C(Cl)Cl | inactive | inactive | inactive | inactive | inactive | inactive | inactive | inactive | inactive | 
O=C(O)c1cccc([N+](=O)[O-])c1 | inactive | inactive | inactive | inactive |  | inactive | inactive | inactive |  | inactive
CC(C)c1ccccc1 | inactive | inactive | inactive | inactive | inactive | inactive | inactive | inactive | inactive | 
O=[N+]([O-])c1cccc(C(F)(F)F)c1 | inactive | inactive | inactive | inactive | inactive | inactive | inactive | inactive | inactive | 
O=C(O)c1ccc(CO)o1 | inactive | inactive | inactive | inactive | inactive |  |  | inactive | inactive | 
ClC/C=C/CCl | inactive | inactive | inactive | inactive | inactive | inactive | inactive | inactive | inactive | 
CCOCC(=O)O | inactive | inactive | inactive | inactive | inactive | inactive | inactive | inactive | inactive | 
Cc1ccc2ncccc2c1 | inactive | inactive | inactive | inactive | inactive | inactive | inactive |  | inactive | 
C=CCOC(=O)CCCCCCCC | inactive | inactive | inactive | inactive |  | inactive | inactive | inactive |  | inactive
Cc1ccc(N(C)C)cc1 | inactive | inactive | inactive | inactive | inactive | inactive | inactive |  | inactive | inactive
S=C([S-])NCCNC(=S)[S-].[Zn+2] | inactive | inactive | inactive | inactive | inactive | inactive | inactive | inactive | inactive | 
C/C(C=O)=C/c1ccccc1 | inactive | inactive | inactive | inactive |  | inactive | inactive | inactive | inactive | inactive
Cc1cc(C2(c3cc(C)c(O)cc3C)OS(=O)(=O)c3ccccc32)c(C)cc1O | inactive | inactive | inactive | inactive | inactive | inactive | inactive | inactive | inactive | 
ON=C1CCCCC1 | inactive | inactive | inactive | inactive |  | inactive | inactive | inactive |  | inactive
NS(=O)(=O)O | inactive | inactive | inactive | inactive | inactive | inactive | inactive | inactive | inactive | 
O=C(O)c1ccc(Cl)c(Cl)c1 | inactive | inactive |  | inactive | inactive | inactive | inactive | inactive | inactive | inactive
Cc1ccc2ccccc2c1[N+](=O)[O-] | inactive | inactive |  | inactive | inactive | inactive | inactive |  | inactive | inactive

SMILES | outcome [1] | Potency [2] | Potency [3] | Potency [4] | Potency [5] | Potency [6] | Potency [7] | Potency [8] | Potency [9] | Potency [10]
Cc1cccc(C)c1[N+](=O)[O-] | inactive | inactive | inactive | inactive |  | inactive | inactive | inactive | inactive | inactive
CCOC(=O)OCC | inactive | inactive | inactive | inactive |  | inactive | inactive | inactive | inactive | inactive
Cc1ccc2cccnc2c1 | inactive | inactive |  | inactive | inactive | inactive | inactive | inactive |  | inactive
Cc1cscn1 | inactive | inactive | inactive | inactive |  | inactive | inactive | inactive |  | 
Cc1cccc([N+](=O)[O-])c1C(=O)O | inactive | inactive |  | inactive | inactive | inactive | inactive | inactive | inactive | inactive
CN(C)c1cccc(O)c1 | inactive | inactive |  | inactive | inactive | inactive | inactive | inactive | inactive | inactive
COc1ccc(OC)cc1 | inactive | inactive |  | inactive | inactive | inactive | inactive | inactive | inactive | inactive
N#CCc1ccccc1[N+](=O)[O-] | inactive | inactive |  | inactive | inactive | inactive | inactive | inactive | inactive | inactive
CC(C)Cc1nccs1 | inactive | inactive |  | inactive | inactive | inactive | inactive | inactive | inactive | inactive
CCOc1cccc(N)c1 | inactive | inactive | inactive | inactive |  | inactive | inactive | inactive | inactive | inactive
C[C@@H]1CC2(OC3C[C@@]4(C)C5=CC[C@H]6C(C)(C)C(O[C@@H]7OC[C@@H](O)[C@H](O)[C@H]7O)CC[C@@]67C[C@@]57CC[C@]4(C)C31)OC(O)C1(C)OC21 (some centres not stated) | inactive | inactive | inactive | inactive |  | inactive | inactive | inactive | inactive | 
CCCCCCCN | inactive | inactive |  | inactive | inactive | inactive | inactive |  | inactive | inactive
Nc1cccc(O)c1 | inactive | inactive | inactive | inactive |  | inactive | inactive | inactive | inactive | inactive
CC(=O)OC(C)=O | inactive | inactive |  | inactive | inactive | inactive | inactive | inactive | inactive | inactive
c1ccc2c(c1)Oc1ccccc1S2 | inactive | inactive | inactive | inactive |  | inactive | inactive | inactive | 1 nM (active) | inactive
CC(C=O)Cc1ccc(C(C)(C)C)cc1 (configuration not stated) | inactive | inactive | inactive | inactive |  | inactive | inactive |  | inactive | inactive
Cc1cc(C(=O)O)ccc1[N+](=O)[O-] | inactive | inactive | inactive | inactive |  | inactive | inactive | inactive | inactive | inactive
O=C(O)/C=C/C(=O)O | inactive | inactive | inactive | inactive |  | inactive | inactive | inactive | inactive | 
CCCCCCCCC/C=C/CC1CC(=O)OC1=O (configuration not stated) | inactive | inactive |  | inactive | inactive | inactive | inactive | inactive | inactive | inactive
CCc1ccccc1 | inactive | inactive | inactive | inactive |  | inactive | inactive | inactive | inactive | 
CC/C=C1/OC(=O)c2ccccc21 | inactive | inactive | inactive | inactive |  | inactive | inactive | inactive | inactive | inactive

SMILES | outcome [1] | Potency [2] | Potency [3] | Potency [4] | Potency [5] | Potency [6] | Potency [7] | Potency [8] | Potency [9] | Potency [10]
CC(C)=CCl | inactive | inactive | inactive | inactive |  | inactive | inactive | inactive |  | 
O=[N+]([O-])c1c(Cl)cc(Cl)cc1Cl | inactive | inactive |  | inactive | inactive | inactive | inactive | inactive | inactive | inactive
Cc1cccc2sc(N)nc12 | inactive | inactive |  | inactive | inactive | inactive | inactive |  | inactive | inactive
Cc1ccc(C)c(O)c1 | inactive | inactive |  | inactive | inactive | inactive | inactive |  |  | inactive
CC(N)CN (configuration not stated) | inactive | inactive |  | inactive | inactive | inactive | inactive | inactive | inactive | inactive
Nc1ccc([N+](=O)[O-])c(N)c1 | inactive | inactive |  | inactive | inactive | inactive | inactive | inactive |  | inactive
CC(C)(C)c1ccc(OCC2CO2)cc1 (configuration not stated) | inactive | inactive | inactive | inactive |  | inactive | inactive | inactive | inactive | inactive
NC(=S)NNC(N)=S | inactive | inactive |  | inactive | inactive | inactive | inactive | inactive | inactive | inactive
NC(=O)/N=N/C(N)=O | inactive | inactive | inactive |  | inactive | inactive | inactive |  | inactive | inactive
C=CCOC(=O)COCCC(C)C | inactive | inactive |  | inactive | inactive | inactive | inactive | inactive | inactive | inactive
C/C=C(/C)C#N | inactive | inactive |  | inactive | inactive | inactive | inactive | inactive | inactive | inactive
Nc1cccc(S(=O)(=O)O)c1 | inactive | inactive |  | inactive | inactive | inactive | inactive | inactive | inactive | inactive
Cc1ccc(C)c([N+](=O)[O-])c1 | inactive | inactive |  | inactive | inactive | inactive | inactive |  | inactive | inactive
O=C(Cl)c1cccc([N+](=O)[O-])c1 | inactive | inactive | inactive | inactive |  | inactive | inactive | inactive | inactive | inactive
Fc1ccccc1 | inactive | inactive |  | inactive | inactive | inactive | inactive | inactive | inactive | inactive
O=[N+]([O-])c1ccc(CCO)cc1 | inactive | inactive | inactive |  |  |  |  |  | inactive | inactive
CC(C)Nc1ccccc1 | inactive | inactive | inactive | inactive |  | inactive | inactive | inactive | inactive | inactive
C=CCCC |  | inactive | inactive | inactive | inactive | inactive | inactive | inactive | inactive | inactive
CCC(C)(C)C(=O)O | inactive |  | inactive | inactive | inactive | inactive | inactive | inactive | inactive | inactive
Cc1ccc(Cl)cc1 |  | inactive | inactive | inactive | inactive | inactive | inactive | inactive | inactive | inactive
CCNc1ccccc1 | inactive | inactive |  | inactive |  | inactive | inactive | inactive | inactive | inactive
